The record followed here is PubChem BioAssay (NCI).

What all share (experiment): NCI-60 one-dose screen, 48 h (100 = growth as untreated, 0 = no growth, -100 = all killed)
What all share (settings): 10 µM

Experiment [1] has as its system T-47D breast.
For experiment [2], the system named is BT-549 breast.
In experiment [3] the test system is MDA-MB-435 melanoma.
For experiment [4], the system named is SW-620 colon.
Experiment [5] deals with MCF7 breast.
Experiment [6] deals with HCT-116 colon.
Experiment [7] deals with HCC-2998 colon.
In experiment [8] the test system is KM12 colon.

This is part of a sample that, as a whole, favours compounds with a hit. Of some 83,000 tested, about 20% had one in any assay.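 Assay: single dose, 48 h. Readout: percent growth (0 = no net growth; negative = cell death). Active: <10.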 Values without a mark were called inactive. Activity calls are given as the source filed them.

`CS(=O)(=O)c1nccc(-c2c(-c3cccc(O)c3)nc3sccn23)n1`: the growth was 99% in experiment [1]; 113% in experiment [2]; 84.6% in experiment [3]; 106% in experiment [4]; 86.3% in experiment [5]; 91% in experiment [6]. The growth in experiment [7] is 114%; in experiment [8], 96.6%.
In the case of `COc1ccc(-c2onc(N)c2-c2cc(OC)c3c(c2)OCO3)cc1`, the growth in experiment [1] was 19.3%; in experiment [2] it was 42.6%; in experiment [3] it was -24.1% (active); in experiment [4], 16.8%; in experiment [5], 8.88% (active); in experiment [6] it was 15.5%. Further, the growth is 52.1% in experiment [7] and 21.8% in experiment [8].
For the compound `O=C(N/N=C/c1cc([N+](=O)[O-])ccc1O)c1cccc2ccccc12`, the growth in experiment [1] was 28.3%; in experiment [2] it was 45.2%; in experiment [3], 57.1%; in experiment [4], 47.7%; in experiment [5] it was 16.5%; in experiment [6], 18.4%. Further, the growth in experiment [7] was 52.4%; in experiment [8], 56.1%.
In the case of `CC(C)N(CCOc1cccc(-c2nc3sccn3c2-c2ccnc(S(C)(=O)=O)n2)c1)C(C)C`, the growth in experiment [1] was 88.3%; in experiment [2], 128%; in experiment [3], 86.1%; in experiment [4], 67.1%; in experiment [5], 54.4%; in experiment [6], 44.9%. The values for the growth in experiment [7] and in experiment [8] were 95.9% and 87.8%, respectively.
Consider `CCN1CC(CCN2CCOCC2)C(C(c2ccccc2)c2ccccc2)C1=O` (stereo not drawn), for which the growth in experiment [1] was 99.6%; in experiment [2], 109%; in experiment [3], 99.3%; in experiment [4], 106%; in experiment [5], 97.9%; in experiment [6] it was 114%. The growth in experiment [7] was 105%; in experiment [8], 117%.
For the compound `CC(=O)COc1ccc(Cl)cc1Cl`, the growth in experiment [1] is 98.7%; in experiment [2], 111%; in experiment [3], 102%; in experiment [4], 97.2%; in experiment [5] it was 104%; in experiment [6], 99.1%. Moreover, the growth in experiment [7] is 109%; in experiment [8], 113%.
`C=C1CCC2(C#N)[C@H]3[C@H](CC[C@@H]2C)[C@@H](C)C[C@@H](CC(C)(C)NC(=O)CN2CCC2=O)[C@H]13` (stereo partly drawn): the growth in experiment [1] was 12.5%; in experiment [2] it was 55.3%; in experiment [3], 57.9%; in experiment [4], 74.6%; in experiment [5], 35.2%; in experiment [6] it was 39%. Further, the growth in experiment [7] is 41.1%; in experiment [8], 42.7%.
With `O=C(CCn1cnc2c(cc(-c3ccccc3)n2-c2ccccc2)c1=O)Nc1ccc(F)cc1`, the growth is 68.2% in experiment [1]; 57.8% in experiment [2]; 85.2% in experiment [3]; 95.9% in experiment [4]; 74.7% in experiment [5]; 62.5% in experiment [6]. Besides, the results for the growth in experiment [7] and in experiment [8] were 86.2% and 73.8%, respectively.
Take `COc1ccc(/C=C/c2nnc(/C=C/c3ccc(OC)c(OC)c3)o2)cc1OC`: the growth is 19.5% in experiment [1]; 25.5% in experiment [2]; 10.4% in experiment [3]; 18.1% in experiment [4]; 22.8% in experiment [5]; 4.83% (active) in experiment [6]. The growth is 54.9% in experiment [7] and 33.7% in experiment [8].
Regarding `CN1CCN(c2cc3c(cc2F)c(=O)c(C(=O)O)cn3-c2ccc(F)cc2)CC1`, the growth in experiment [1] is 99.9%; in experiment [2], 92.4%; in experiment [3], 103%; in experiment [4] it was 98%; in experiment [5], 104%; in experiment [6], 95.5%. Also, the growth was 106% in experiment [7] and 99% in experiment [8].
Consider `C=CCNCCN1C(=O)c2ccc3c4c(ccc(c24)C1=O)C(=O)N(CCNCC=C)C3=O`, for which the growth is -51.5% (active) in experiment [1]; 21.8% in experiment [2]; -85.2% (active) in experiment [3]; -50.3% (active) in experiment [4]; -60.1% (active) in experiment [5]; -23% (active) in experiment [6]. Moreover, the results for the growth in experiment [7] and in experiment [8] were -81.2% (active) and -53.7% (active), respectively.
For `CCN1CCN(CCC(=O)Nc2cccc(-n3cc(-c4ccncc4)c(-c4ccc(Cl)c(OC)c4)n3)c2)CC1`, the growth is 38.8% in experiment [1]; 39.2% in experiment [2]; -47% (active) in experiment [3]; 10.3% in experiment [4]; 15.5% in experiment [5]; 5.22% (active) in experiment [6]. Also, the values for the growth in experiment [7] and in experiment [8] were 43.8% and 15.7%, respectively.
For `COc1cc2c3c(n([C@@H]4CCOC4)c(=O)c2cc1OC)-c1cc2c(cc1C3=O)OCO2`, the growth was 21.7% in experiment [1]; 46.2% in experiment [2]; 62.7% in experiment [3]; 50.2% in experiment [4]; 13.5% in experiment [5]; 27.1% in experiment [6]. The figures for the growth in experiment [7] and in experiment [8] were 70.9% and 62.4%, respectively.
`COc1cc(/C=C/c2cc(/C=C/c3ccc(O)c(OC)c3)n(C(=O)Nc3ccccc3Cl)n2)ccc1O`: the growth in experiment [1] was 4.55% (active); in experiment [2], -26.4% (active); in experiment [3], 4.08% (active); in experiment [4], 6.99% (active); in experiment [5], 4.41% (active); in experiment [6] it was 1.16% (active). Besides, the growth is 2.83% (active) in experiment [7] and 0.0939% (active) in experiment [8].
Turning to `COc1ccc2nc(Cl)c(Cn3nnc(Cc4ccccc4)n3)cc2c1`, the growth in experiment [1] is 2.44% (active); in experiment [2] it was 20.3%; in experiment [3] it was 29.3%; in experiment [4], 66.4%; in experiment [5], 27.9%; in experiment [6], 29.2%. In addition, the growth in experiment [7] was 59%; in experiment [8], 36.5%.
Take `O=C(N/N=C/c1ccc(Cl)cc1)c1ccc(Cc2n[nH]c(=O)c3cccnc23)cc1`: the growth in experiment [1] is 99.4%; in experiment [2], 100%; in experiment [3] it was 95.5%; in experiment [4], 113%; in experiment [5] it was 95.8%; in experiment [6], 94.5%. The results for the growth in experiment [7] and in experiment [8] were 89.8% and 108%, respectively.
